Reference: article PMC7862700, “An all-to-all approach to the identification of sequence-specific readers for epigenetic DNA modifications on cytosine”

What was measured:
Experiment in all cases: DAPPL (digital affinity profiling via proximity ligation, sequencing); 10 mM Tris-HCl pH 7.5, 50 mM NaCl, 1 mM DTT, 4% glycerol, room temperature, 30 min; GST-TFs on glutathione beads, 16-mer random dsDNA library, 0.1% formaldehyde crosslink after washing; high values mean tight binding
[1] = target: T1, FLI1 (Homo sapiens, UniProt Q01543 1-452); conditions: protein: recombinant; tags: N-terminal GST; dsDNA, one strand shown
T1 sequence: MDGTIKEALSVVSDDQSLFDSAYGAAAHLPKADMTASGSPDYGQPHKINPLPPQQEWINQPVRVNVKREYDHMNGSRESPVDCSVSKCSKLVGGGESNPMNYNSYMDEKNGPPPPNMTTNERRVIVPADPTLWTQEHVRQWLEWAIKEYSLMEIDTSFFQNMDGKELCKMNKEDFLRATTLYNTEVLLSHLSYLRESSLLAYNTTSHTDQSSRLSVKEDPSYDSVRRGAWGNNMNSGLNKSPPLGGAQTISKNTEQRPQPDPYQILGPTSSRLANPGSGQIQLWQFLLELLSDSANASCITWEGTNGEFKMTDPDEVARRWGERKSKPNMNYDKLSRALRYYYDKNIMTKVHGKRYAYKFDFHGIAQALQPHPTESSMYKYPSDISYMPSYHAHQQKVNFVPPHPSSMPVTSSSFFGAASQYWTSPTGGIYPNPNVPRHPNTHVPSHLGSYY
Procedure, shortened: (§1)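 A tag-only sample was pooled with DNA-barcoded human transcription factors that had been expressed in yeast as GST fusions and captured on glutathione beads. The pools were incubated for 30 min at room temperature with 200 nmole of a random double-stranded 16-mer DNA library in Tris/NaCl/DTT/glycerol buffer, then washed, crosslinked with 0.1% formaldehyde, proximity-ligated (BsaI/T4 ligase, 1 h, 37 °C), PCR-amplified and sequenced on an Illumina NextSeq500. Binding signal is each hexamer's read frequency for a factor divided by its frequency for the tag-only sample.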

[2] = target: T2, ELK1 (Homo sapiens, UniProt P19419 1-428); conditions: protein: recombinant; tags: N-terminal GST; dsDNA, one strand shown
T2 sequence: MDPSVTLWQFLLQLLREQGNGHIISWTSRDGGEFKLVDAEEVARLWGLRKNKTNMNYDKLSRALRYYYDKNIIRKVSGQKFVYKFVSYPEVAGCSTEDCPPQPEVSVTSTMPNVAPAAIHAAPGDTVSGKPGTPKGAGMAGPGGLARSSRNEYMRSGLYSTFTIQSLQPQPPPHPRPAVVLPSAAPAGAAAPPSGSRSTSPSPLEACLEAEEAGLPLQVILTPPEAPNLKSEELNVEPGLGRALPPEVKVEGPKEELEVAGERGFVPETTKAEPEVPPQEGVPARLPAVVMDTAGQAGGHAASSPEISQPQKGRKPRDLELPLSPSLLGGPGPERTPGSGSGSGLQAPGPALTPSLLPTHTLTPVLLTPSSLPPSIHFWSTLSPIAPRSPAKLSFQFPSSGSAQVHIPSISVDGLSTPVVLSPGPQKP
Procedure, shortened: as §1

[3] = target: T3, GABPA (Homo sapiens, UniProt Q06546 1-454); conditions: protein: recombinant; tags: N-terminal GST; dsDNA, one strand shown
T3 sequence: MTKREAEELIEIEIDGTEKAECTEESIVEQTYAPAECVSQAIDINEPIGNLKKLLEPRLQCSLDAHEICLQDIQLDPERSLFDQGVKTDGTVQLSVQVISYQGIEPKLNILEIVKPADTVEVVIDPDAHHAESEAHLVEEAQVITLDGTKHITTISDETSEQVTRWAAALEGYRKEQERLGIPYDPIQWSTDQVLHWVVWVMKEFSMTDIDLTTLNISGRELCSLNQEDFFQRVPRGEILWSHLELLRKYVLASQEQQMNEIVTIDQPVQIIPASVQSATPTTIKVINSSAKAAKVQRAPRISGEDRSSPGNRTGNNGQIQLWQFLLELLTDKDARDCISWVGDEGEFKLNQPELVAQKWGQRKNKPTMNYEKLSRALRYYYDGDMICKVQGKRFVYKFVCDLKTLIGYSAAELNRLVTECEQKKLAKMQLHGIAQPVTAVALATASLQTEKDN
Procedure, shortened: as §1

[4] = target: T4, ERG (Homo sapiens, UniProt P11308 1-479); conditions: protein: recombinant; tags: N-terminal GST; dsDNA, one strand shown
T4 sequence: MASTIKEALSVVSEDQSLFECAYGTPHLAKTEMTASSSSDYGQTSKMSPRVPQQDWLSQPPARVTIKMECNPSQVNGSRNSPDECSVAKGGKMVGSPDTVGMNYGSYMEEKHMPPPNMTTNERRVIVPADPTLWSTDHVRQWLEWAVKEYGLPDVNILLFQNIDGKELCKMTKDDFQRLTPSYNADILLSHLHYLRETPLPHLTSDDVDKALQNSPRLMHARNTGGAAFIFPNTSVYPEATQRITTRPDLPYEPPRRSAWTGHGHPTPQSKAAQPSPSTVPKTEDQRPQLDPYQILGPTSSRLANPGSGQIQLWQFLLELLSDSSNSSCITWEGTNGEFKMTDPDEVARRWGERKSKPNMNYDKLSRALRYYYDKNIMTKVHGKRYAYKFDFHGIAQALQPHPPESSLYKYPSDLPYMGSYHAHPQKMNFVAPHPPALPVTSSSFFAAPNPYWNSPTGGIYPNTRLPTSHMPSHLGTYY
Procedure, shortened: as §1

[5] = target: ELF1 (Homo sapiens, UniProt P32519 1-619); conditions: protein: recombinant; tags: N-terminal GST; dsDNA, one strand shown
Procedure, shortened: as §1

[6] = target: T5, EHF (Homo sapiens, UniProt Q9NZC4 1-300); conditions: protein: recombinant; tags: N-terminal GST; dsDNA, one strand shown
T5 sequence: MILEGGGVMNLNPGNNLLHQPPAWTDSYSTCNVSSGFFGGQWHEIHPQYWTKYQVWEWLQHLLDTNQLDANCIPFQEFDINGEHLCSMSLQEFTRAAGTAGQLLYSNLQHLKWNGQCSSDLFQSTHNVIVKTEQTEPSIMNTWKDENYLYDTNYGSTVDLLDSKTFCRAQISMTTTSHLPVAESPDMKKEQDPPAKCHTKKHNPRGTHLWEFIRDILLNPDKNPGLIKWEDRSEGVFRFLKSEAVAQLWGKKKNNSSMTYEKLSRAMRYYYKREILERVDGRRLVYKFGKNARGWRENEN
Procedure, shortened: as §1

[7] = target: SPI1 (Homo sapiens, UniProt P17947 1-270); conditions: protein: recombinant; tags: N-terminal GST; dsDNA, one strand shown
Procedure, shortened: as §1

[8] = target: SPIB (Homo sapiens, UniProt Q01892 1-262); conditions: protein: recombinant; tags: N-terminal GST; dsDNA, one strand shown
Procedure, shortened: as §1

[9] = target: T6, ELK3 (Homo sapiens, UniProt P41970 1-407); conditions: protein: recombinant; tags: N-terminal GST; dsDNA, one strand shown
T6 sequence: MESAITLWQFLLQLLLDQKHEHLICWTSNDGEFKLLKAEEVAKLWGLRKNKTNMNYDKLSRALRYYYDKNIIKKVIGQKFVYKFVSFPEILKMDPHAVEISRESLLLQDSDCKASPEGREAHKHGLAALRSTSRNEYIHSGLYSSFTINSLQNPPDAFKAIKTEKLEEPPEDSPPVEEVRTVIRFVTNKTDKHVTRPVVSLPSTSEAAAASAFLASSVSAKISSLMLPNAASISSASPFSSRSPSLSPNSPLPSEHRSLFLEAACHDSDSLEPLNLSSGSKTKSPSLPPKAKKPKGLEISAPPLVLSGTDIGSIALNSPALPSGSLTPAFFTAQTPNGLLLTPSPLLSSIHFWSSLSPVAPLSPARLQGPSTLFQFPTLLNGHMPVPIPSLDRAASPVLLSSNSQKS
Procedure, shortened: as §1

[10] = target: T7, FEV (Homo sapiens, UniProt Q99581 1-238); conditions: protein: recombinant; tags: N-terminal GST; dsDNA, one strand shown
T7 sequence: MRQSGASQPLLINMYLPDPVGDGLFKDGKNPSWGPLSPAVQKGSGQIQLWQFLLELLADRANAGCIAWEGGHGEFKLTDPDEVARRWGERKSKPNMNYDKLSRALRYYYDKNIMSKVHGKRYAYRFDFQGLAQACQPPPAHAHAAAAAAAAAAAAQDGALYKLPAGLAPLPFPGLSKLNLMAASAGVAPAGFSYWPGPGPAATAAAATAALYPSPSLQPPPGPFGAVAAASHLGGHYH
Procedure, shortened: as §1

[11] = target: ETV5 (Homo sapiens, UniProt P41161 1-510); conditions: protein: recombinant; tags: N-terminal GST; dsDNA, one strand shown
Procedure, shortened: as §1

[12] = target: HSF1 (Homo sapiens, UniProt Q00613 1-529); conditions: protein: recombinant; tags: N-terminal GST; chain copies: 3; dsDNA, one strand shown
Procedure, shortened: as §1

[13] = target: T8, SPIC (Homo sapiens, UniProt Q8N5J4 1-248); conditions: protein: recombinant; tags: N-terminal GST; dsDNA, one strand shown
T8 sequence: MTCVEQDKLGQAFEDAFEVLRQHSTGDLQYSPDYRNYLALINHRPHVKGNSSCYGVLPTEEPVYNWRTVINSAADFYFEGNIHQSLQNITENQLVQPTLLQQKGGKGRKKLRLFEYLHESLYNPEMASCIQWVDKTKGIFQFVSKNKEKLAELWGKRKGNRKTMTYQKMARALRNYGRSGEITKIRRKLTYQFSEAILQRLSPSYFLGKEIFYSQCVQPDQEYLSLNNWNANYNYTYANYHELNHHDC
Procedure, shortened: as §1

[14] = target: ELF4 (Homo sapiens, UniProt Q99607 1-663); conditions: protein: recombinant; tags: N-terminal GST; dsDNA, one strand shown
Procedure, shortened: as §1

[15] = target: T9, ELK4 (Homo sapiens, UniProt P28324-2 1-405); conditions: protein: recombinant; tags: N-terminal GST; dsDNA, one strand shown
T9 sequence: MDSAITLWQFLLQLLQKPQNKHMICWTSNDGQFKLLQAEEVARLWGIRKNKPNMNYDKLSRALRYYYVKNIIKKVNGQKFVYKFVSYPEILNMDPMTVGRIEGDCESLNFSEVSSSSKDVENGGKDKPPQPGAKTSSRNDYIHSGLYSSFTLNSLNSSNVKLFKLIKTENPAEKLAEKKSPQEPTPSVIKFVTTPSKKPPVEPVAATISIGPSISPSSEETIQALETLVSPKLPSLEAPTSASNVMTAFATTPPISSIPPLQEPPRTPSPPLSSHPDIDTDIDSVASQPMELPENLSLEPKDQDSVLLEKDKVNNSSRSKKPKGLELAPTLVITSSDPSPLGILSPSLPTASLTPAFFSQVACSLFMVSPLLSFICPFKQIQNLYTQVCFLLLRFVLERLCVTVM
Procedure, shortened: as §1

[16] = target: T10, ETV2 (Homo sapiens, UniProt O00321 1-342); conditions: protein: recombinant; tags: N-terminal GST; dsDNA, one strand shown
T10 sequence: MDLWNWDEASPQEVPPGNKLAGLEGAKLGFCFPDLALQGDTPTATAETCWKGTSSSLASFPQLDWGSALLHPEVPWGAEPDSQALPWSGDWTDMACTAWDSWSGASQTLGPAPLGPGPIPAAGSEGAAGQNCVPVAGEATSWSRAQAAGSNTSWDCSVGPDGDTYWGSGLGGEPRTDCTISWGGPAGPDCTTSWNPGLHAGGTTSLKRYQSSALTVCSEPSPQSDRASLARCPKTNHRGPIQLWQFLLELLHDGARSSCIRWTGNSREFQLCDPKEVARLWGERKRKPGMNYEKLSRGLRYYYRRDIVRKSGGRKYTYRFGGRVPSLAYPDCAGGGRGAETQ
Procedure, shortened: as §1

[17] = target: T11, ELF3 (Homo sapiens, UniProt P78545 1-371); conditions: protein: recombinant; tags: N-terminal GST; dsDNA, one strand shown
T11 sequence: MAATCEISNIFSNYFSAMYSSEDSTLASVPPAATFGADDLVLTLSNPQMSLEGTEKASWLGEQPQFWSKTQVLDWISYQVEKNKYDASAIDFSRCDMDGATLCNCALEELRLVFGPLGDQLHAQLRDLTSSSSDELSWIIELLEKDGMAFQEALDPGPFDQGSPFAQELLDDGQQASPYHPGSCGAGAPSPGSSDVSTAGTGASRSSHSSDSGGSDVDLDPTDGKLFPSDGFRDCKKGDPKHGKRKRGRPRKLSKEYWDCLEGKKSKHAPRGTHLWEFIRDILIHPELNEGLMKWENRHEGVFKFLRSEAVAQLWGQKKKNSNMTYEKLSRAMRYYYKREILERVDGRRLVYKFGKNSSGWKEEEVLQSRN
Procedure, shortened: as §1

[18] = target: ETV1 (Homo sapiens, UniProt P50549 1-477); conditions: protein: recombinant; tags: N-terminal GST; dsDNA, one strand shown
Procedure, shortened: as §1

Chain of HSF1 (Q00613 whole entry): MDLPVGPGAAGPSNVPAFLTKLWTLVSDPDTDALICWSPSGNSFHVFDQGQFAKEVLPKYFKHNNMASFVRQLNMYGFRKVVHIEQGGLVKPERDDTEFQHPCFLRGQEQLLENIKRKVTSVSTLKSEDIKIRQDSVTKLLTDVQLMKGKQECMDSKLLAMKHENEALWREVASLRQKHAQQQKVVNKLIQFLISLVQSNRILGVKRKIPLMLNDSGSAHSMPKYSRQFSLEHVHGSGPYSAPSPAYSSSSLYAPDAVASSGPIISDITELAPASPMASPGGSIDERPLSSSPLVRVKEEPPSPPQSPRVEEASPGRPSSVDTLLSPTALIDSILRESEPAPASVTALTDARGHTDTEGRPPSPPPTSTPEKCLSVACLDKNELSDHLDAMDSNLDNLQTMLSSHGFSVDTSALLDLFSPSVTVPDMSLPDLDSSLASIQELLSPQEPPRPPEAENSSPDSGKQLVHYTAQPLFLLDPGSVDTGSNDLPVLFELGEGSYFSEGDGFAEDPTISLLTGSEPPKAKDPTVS
Chain of ETV1 (P50549 whole entry): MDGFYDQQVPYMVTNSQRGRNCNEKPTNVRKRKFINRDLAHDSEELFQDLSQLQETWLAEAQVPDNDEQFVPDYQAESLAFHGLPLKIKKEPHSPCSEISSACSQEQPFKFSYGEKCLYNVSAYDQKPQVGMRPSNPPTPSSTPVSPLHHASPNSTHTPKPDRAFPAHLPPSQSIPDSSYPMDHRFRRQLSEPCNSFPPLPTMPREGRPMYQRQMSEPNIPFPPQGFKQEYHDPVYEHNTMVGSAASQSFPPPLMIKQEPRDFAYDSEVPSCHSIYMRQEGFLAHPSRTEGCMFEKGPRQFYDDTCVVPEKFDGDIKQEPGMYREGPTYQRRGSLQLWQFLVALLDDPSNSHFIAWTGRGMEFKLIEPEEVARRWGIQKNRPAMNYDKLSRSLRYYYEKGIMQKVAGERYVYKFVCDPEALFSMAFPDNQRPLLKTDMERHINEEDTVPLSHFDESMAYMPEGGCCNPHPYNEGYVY
Chain of ETV5 (P41161 whole entry): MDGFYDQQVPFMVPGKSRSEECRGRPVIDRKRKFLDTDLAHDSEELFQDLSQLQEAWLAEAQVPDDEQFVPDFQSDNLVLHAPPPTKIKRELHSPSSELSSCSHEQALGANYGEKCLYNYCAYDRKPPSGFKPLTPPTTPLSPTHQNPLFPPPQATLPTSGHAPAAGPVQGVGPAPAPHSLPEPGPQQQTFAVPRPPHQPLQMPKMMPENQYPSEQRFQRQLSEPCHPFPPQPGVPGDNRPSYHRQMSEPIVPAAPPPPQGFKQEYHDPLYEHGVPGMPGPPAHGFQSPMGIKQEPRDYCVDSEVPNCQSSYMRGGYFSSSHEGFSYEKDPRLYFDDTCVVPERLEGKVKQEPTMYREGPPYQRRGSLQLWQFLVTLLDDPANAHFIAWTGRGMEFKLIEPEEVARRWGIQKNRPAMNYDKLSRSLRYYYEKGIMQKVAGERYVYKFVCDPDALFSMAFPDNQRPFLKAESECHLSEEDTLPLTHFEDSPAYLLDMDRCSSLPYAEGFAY
Chain of SPIB (Q01892 whole entry): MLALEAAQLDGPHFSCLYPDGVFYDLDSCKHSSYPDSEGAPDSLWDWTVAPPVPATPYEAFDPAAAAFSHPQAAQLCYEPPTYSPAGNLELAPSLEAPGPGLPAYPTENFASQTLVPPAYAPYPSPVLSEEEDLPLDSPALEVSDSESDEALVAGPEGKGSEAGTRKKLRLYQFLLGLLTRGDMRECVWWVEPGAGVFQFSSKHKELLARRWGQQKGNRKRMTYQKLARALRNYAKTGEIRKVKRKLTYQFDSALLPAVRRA
Chain of ELF1 (P32519 whole entry): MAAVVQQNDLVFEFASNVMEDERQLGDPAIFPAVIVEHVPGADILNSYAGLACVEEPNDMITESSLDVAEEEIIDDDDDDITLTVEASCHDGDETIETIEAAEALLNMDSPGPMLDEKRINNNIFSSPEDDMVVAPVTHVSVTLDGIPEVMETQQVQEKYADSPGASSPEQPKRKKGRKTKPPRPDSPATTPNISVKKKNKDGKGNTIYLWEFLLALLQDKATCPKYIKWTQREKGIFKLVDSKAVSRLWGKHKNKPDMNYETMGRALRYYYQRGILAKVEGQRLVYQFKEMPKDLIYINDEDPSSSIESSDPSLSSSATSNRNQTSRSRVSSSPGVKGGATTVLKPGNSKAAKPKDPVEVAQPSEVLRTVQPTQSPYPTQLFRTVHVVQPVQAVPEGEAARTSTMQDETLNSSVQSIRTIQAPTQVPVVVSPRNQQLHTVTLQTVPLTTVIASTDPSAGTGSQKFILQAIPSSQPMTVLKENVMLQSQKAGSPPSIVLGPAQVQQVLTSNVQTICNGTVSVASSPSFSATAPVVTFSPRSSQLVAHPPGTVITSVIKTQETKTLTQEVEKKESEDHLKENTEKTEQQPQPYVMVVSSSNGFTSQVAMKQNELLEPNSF
Chain of ELF4 (Q99607 whole entry): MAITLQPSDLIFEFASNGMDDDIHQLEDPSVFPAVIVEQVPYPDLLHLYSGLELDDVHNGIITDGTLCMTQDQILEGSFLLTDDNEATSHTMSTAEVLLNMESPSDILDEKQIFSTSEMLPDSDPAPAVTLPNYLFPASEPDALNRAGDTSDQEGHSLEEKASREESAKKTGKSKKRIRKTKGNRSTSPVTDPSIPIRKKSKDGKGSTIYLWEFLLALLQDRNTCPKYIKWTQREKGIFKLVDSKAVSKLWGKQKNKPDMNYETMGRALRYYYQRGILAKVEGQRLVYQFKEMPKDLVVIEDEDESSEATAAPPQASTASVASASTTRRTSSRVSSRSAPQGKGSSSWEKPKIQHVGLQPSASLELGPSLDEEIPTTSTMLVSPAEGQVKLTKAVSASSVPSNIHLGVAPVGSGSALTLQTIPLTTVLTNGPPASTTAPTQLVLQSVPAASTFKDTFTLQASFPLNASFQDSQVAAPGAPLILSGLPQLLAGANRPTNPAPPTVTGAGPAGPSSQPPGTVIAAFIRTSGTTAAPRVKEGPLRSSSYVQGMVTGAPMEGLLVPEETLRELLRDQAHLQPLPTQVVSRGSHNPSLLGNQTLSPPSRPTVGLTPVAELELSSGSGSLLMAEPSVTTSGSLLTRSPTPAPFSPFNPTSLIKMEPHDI

Question: For CCGACG, which binding signal [1] is on record?
Answer: 1.27 fold enrichment (6-mer frequency, TF over GST control)

Question: And the binding signal [2]?
Answer: 1.15 fold enrichment (6-mer frequency, TF over GST control)

Question: And the binding signal [3]?
Answer: 1.27 fold enrichment (6-mer frequency, TF over GST control)

Question: What about the binding signal [4] of the same sequence?
Answer: 1.2 fold enrichment (6-mer frequency, TF over GST control)

Question: And the binding signal [5]?
Answer: 1.28 fold enrichment (6-mer frequency, TF over GST control)

Question: What about the binding signal [6] of the same sequence?
Answer: 1.17 fold enrichment (6-mer frequency, TF over GST control)

Question: And the binding signal [7]?
Answer: 1.22 fold enrichment (6-mer frequency, TF over GST control)

Question: What about the binding signal [8] of the same sequence?
Answer: 1.32 fold enrichment (6-mer frequency, TF over GST control)

Question: What about the binding signal [9] of the same sequence?
Answer: 1.2 fold enrichment (6-mer frequency, TF over GST control)

Question: What about the binding signal [10] of the same sequence?
Answer: 1.22 fold enrichment (6-mer frequency, TF over GST control)

Question: What about the binding signal [11] of the same sequence?
Answer: 1.16 fold enrichment (6-mer frequency, TF over GST control)

Question: What about the binding signal [12] of the same sequence?
Answer: 1.02 fold enrichment (6-mer frequency, TF over GST control)

Question: And the binding signal [13]?
Answer: 1.57 fold enrichment (6-mer frequency, TF over GST control)

Question: What about the binding signal [14] of the same sequence?
Answer: 1.29 fold enrichment (6-mer frequency, TF over GST control)

Question: And the binding signal [15]?
Answer: 1.22 fold enrichment (6-mer frequency, TF over GST control)

Question: What about the binding signal [16] of the same sequence?
Answer: 1.31 fold enrichment (6-mer frequency, TF over GST control)

Question: What about the binding signal [17] of the same sequence?
Answer: 1.14 fold enrichment (6-mer frequency, TF over GST control)

Question: And the binding signal [18]?
Answer: 1.2 fold enrichment (6-mer frequency, TF over GST control)
